We go through eight compounds from PubChem BioAssay.

The nature of test [1]: compound effects on differentiated 3T3-L1 adipocyte viability – cell-based, 3T3-L1 adipocytes, calcein-AM fluorescence, 48 h, basal, profiling panel (AID 1163). The settings on record: 3T3-L1 adipocytes viability, higher = more signal.
The nature of test [2]: compound effects on hepatocellular carcinoma cell viability – HepG2, calcein-AM fluorescence, 48 h, basal, profiling panel (AID 1164). The settings on record: higher = more signal.
Test [3] is described as follows: compound effects on multiple myeloma cell viability – MM1S, calcein-AM fluorescence, 48 h, basal, profiling panel (AID 1165).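 Note: viability of MM1S multiple myeloma cells under basal unstimulated conditions.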 The settings on record: higher = more signal.
A short description of test [4]: calcein-AM signal in unstimulated myeloma cells – cell-based, calcein-AM fluorescence, 48 h, PK04 Diversity Set, profiling panel (AID 1166).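 Note: cells grown under basal conditions without added stimulus.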 Particulars: RPMI8226 myeloma viability, higher = more signal.
Test [5] in a line: JC-1 mitochondrial signal, unstimulated HepG2 cells – cell-based, JC-1 fluorescence, 24 h, 100 nL compound, profiling panel (AID 1167). Particulars: HepG2 mitochondrial potential, higher = more signal.
Test [6] can be described thus: JC-1 mitochondrial signal, unstimulated adipocytes – cell-based, JC-1 fluorescence, 3T3-L1 adipocytes, 24 h, 100 nL compound, profiling panel (AID 1168). Particulars: JC-1 mitochondrial fluorescence, higher = more signal, called active from +8 up or from −8 down.
Test [7] can be described thus: JC-1 mitochondrial signal, unstimulated myeloma cells – cell-based, JC-1 fluorescence, RPMI8226, 24 h, 100 nL compound, profiling panel (AID 1169). The settings on record: JC-1 mitochondrial potential fluorescence, higher = more signal.
The nature of test [8]: JC-1 mitochondrial signal, unstimulated MM1S myeloma – cell-based, JC-1 fluorescence, 24 h, 100 nL compound, profiling panel (AID 1170). The settings on record: MM1S mitochondrial potential, higher = more signal.
The nature of test [9]: resazurin metabolic signal in A549 cells – cell-based, resazurin fluorescence, 24 h, PK04 Diversity Set, profiling panel (AID 1171). Particulars: A549 viability, higher = more signal, called active from +8 up or from −8 down. On the technique in general: The colour change of resazurin is a common sign of viable cells or microbes.
Test [10] is described as follows: resazurin metabolic signal in HepG2 cells – cell-based, resazurin fluorescence, 24 h, PK04 Diversity Set, profiling panel (AID 1172). The settings on record: HepG2 viability, higher = more signal.
A short description of test [11]: budding yeast growth changes without added modifier – OD600, strain BY4716, 24 h, basal condition, primary screen (AID 1173). Particulars: S. cerevisiae BY4716 growth, OD600, 24 h; higher = more signal, called active from +8 up or from −8 down.
Test [12] is described as follows: viability profiling in MM1S myeloma cells – cell-based, resazurin fluorescence, basal, 24 h, PK04 Diversity Set, profiling panel (AID 1174). Particulars: higher = more signal, called active from +8 up or from −8 down.
Test [13] concerns the target Dihydroorotate dehydrogenase (quinone), mitochondrial (Plasmodium falciparum (isolate 3D7)) (UniProt Q08210). Description: inhibition of P. falciparum DHODH – biochemical, C-terminal His tag, absorbance 600 nm, primary screen (AID 1175).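 Note: recombinant parasite enzyme with a five histidine tag at its C terminus.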 The settings on record: PfDHODH enzyme, DCIP absorbance 600 nm; higher = more signal, called active from +8 up or from −8 down.
The nature of test [14]: growth modulation of vineyard yeast isolate – strain RM11-1a, OD600, basal, 24 h, primary screen (AID 1177).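 Note: cultures grown under basal conditions with no added stressor.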 Particulars: S. cerevisiae RM11-1a growth, OD600, 24 h; higher = more signal, called active from +8 up or from −8 down.
Test [15] can be described thus: growth of efflux-deficient E. coli DRC39 – strain DRC39, OD650, 24 h, E. coli filamentation inducers, primary screen (AID 1178).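 Note: growth measured as culture turbidity by optical density at 650 nm.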 Particulars: E. coli DRC39 acrAB, higher = more signal, called active from +8 up or from −8 down.
Test [16] in a line: growth of efflux-deficient E. coli DRC39 – strain DRC39, OD650, 48 h, E. coli filamentation inducers, primary screen (AID 1179).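 Note: screen aims at cell division blockers that make cells filament.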 Particulars: E. coli DRC39 delta-acrAB growth, higher = more signal, called active from +8 up or from −8 down.
Test [17] can be described thus: viability profiling in RPMI8226 myeloma cells – cell-based, resazurin fluorescence, basal, 24 h, PK04 Diversity Set, profiling panel (AID 1180).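 Note: RPMI8826 multiple myeloma cell line at 5000 cells per well.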 The settings on record: higher = more signal.
The target of test [18] is E3 ubiquitin-protein ligase XIAP (Homo sapiens) (UniProt P98170). Description: small molecules binding XIAP protein – biophysical, small-molecule microarray, fluorescence 635 nm, primary screen (AID 1181).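 Note: score merges 667 nm emission and signal to noise over triplicate slides.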 Particulars: higher = more signal.
E3 ubiquitin-protein ligase XIAP (Homo sapiens), sequence (P98170 whole entry, looked up, the tested form may be a part): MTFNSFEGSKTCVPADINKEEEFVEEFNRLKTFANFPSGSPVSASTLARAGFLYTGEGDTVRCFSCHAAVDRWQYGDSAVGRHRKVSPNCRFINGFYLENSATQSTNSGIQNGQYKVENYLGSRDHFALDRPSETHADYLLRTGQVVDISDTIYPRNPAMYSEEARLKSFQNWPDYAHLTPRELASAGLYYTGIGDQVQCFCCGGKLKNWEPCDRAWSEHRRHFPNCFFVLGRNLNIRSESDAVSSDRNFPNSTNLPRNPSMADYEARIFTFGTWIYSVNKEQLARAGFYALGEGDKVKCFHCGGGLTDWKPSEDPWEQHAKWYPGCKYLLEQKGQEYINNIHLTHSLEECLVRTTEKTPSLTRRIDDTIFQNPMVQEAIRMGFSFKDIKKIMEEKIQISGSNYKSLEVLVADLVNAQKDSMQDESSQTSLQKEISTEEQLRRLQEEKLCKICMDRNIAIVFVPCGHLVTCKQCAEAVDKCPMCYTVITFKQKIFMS
Test [19] has as its system XIP peptide (Xip251-270) binding. Description: XIP fragment 251-270 binding compounds – biochemical, small-molecule microarray, fluorescence 635/667 nm, 0.1 µg/mL protein, primary screen (AID 1182). The settings on record: fluorescent protein binding, 635 nm, higher = more signal, called active from +8 up or from −8 down.
The test system of the next test is XIP peptide (Xip251-270). Description: compounds binding XIP fragment 251-270 – biochemical, small-molecule microarray, fluorescence 635/667 nm, 0.5 µg/mL protein, primary screen (AID 1183). The settings on record: fluorescence 635 nm, higher = more signal.

The structures appear in SMILES notation. Calls of active or inactive are those of the source.

Dihydroorotate dehydrogenase (quinone), mitochondrial (Plasmodium falciparum (isolate 3D7)), sequence (Q08210 whole entry, looked up): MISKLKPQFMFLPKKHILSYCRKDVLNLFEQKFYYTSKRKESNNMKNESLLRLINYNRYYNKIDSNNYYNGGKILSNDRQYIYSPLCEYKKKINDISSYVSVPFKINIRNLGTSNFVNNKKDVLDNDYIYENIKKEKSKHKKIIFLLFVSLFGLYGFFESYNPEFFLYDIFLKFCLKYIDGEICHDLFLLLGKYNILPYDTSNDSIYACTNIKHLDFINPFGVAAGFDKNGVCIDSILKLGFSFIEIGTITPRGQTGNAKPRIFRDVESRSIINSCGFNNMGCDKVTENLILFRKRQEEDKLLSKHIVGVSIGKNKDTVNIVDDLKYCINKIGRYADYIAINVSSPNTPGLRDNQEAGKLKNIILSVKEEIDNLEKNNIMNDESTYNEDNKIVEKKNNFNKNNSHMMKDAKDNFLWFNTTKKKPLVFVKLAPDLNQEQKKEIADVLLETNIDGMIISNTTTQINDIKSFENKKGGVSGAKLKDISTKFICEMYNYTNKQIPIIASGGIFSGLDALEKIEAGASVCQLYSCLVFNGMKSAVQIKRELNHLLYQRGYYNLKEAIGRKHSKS

With `C=C(C(=O)CC[C@@H](OC(C)=O)c1ccccc1OCCO)C(C)C`, the z-score was -0.161 in test [1]; -0.9 in [2]; -0.951 in [3]; 0.0365 in test [4]; -0.75 in test [5]; 0.544 (inactive) in test [6]. For the same compound, the z-score was -0.0109 in [7]; 0.0542 in test [8]; 0.788 (inactive) in test [9]; 0.166 in test [10]; -13 (active) in test [11]; 0.932 (inactive) in test [12]. Besides, the z-score was 0.0933 (inactive) in test [14], 1.33 (inactive) in test [15], 0.928 (inactive) in [16] and 1.57 in [17]. The composite z-score is -3.59 (inactive) in [13], -0.0163 in test [18], 0.888 (inactive) in test [19] and 0.565 in the test with XIP peptide (Xip251-270).

For the compound `COc1ccc([Si](C)(C)[C@@H]2[C@@H](CC(=O)N3CCC[C@H]3CO)O[C@]3(C(=O)N(Cc4ccc(N5CCC5=O)cc4)c4ccccc43)[C@H]2C)cc1`, the z-score in test [1] is 0.592; in test [2], -3.27; in test [3] it was -2.7; in [4] it was -4.39; in [5] it was -1.56; in test [6] it was 1.28 (inactive). The z-score in test [7] was -1.18; in test [8] it was -1.66; in [9], -1.99 (inactive); in test [10], -1.43; in test [11] it was -1.17 (inactive); in test [12], -2.01 (inactive). The z-score in [14] was 0.613 (inactive); in [15] it was 1.34 (inactive); in test [16], 1.2 (inactive); in test [17], -5.16. Also, the composite z-score in test [13] is -2.42 (inactive); in [18] it was -0.117; in [19], 1.15 (inactive); with XIP peptide (Xip251-270) it was 0.713.

Turning to `COC(=O)c1c2oc(c1C(=O)OC)C(=O)N[C@@H](C(C)C)Cn1nncc1C1(CCCCC1)NC(=O)N[C@H](CO)CC2`, the z-score in test [1] was -0.5; in [2], 0.619; in [3], 0.276; in test [4], -0.161; in test [5], 1.58; in [6] it was 0.994 (inactive). The z-score was 0.144 in test [7]; 1.08 in test [8]; 2.11 (inactive) in test [9]; 2.17 in [10]; -3.46 (inactive) in test [11]; 1.4 (inactive) in [12]. The z-score in test [14] was -0.989 (inactive); in test [15] it was 2.61 (inactive); in [16], 2.18 (inactive); in test [17] it was 0.928. The composite z-score in [13] is 0.62 (inactive); in test [18], 0.0623; in test [19], -0.503 (inactive); in the test with XIP peptide (Xip251-270), -0.985.

As to `O=C(O)[C@H]1C[C@H]2C(=O)N[C@@H](Cc3ccccc3)C(=O)N2[C@H]1c1ccc(O)cc1`, the z-score in test [1] is 0.691; in test [2], -0.142; in test [3], 0.41; in test [4] it was 0.0405; in test [5] it was 1.29; in test [6], -0.176 (inactive). Besides, the z-score is -0.865 in test [7]; -0.269 in [8]; 0.715 (inactive) in test [9]; 0.833 in [10]; -0.145 (inactive) in test [11]; 0.635 (inactive) in test [12]. Moreover, the z-score in [14] is -0.44 (inactive); in test [15] it was 0.431 (inactive); in [16], 0.361 (inactive); in [17] it was 1.04. The composite z-score is -0.426 (inactive) in [13], 0.117 in test [18], 0.3 (inactive) in test [19] and 0.923 in the test with XIP peptide (Xip251-270).

Consider `COCCOC(=O)N1C(=O)[C@@]2(c3cc(C#CC4(O)CCCCCC4)ccc31)[C@H](c1ccccc1OCCO)N1[C@H](c3ccccc3)[C@H](c3ccccc3)OC(=O)[C@H]1[C@@H]2C(=O)Nc1nc2ccccc2s1`, for which the z-score is 1.65 in test [1]; -0.133 in test [2]; -2.71 in [3]; -4.28 in test [4]; -2.52 in [5]; 1.52 (inactive) in test [6]. Moreover, the z-score was -1.14 in [7]; -0.807 in [8]; 0.611 (inactive) in test [9]; 0.189 in test [10]; 1.15 (inactive) in [11]; -0.326 (inactive) in test [12]. Further, the z-score was 2.77 (inactive) in [14], -0.0438 (inactive) in [15], 0.61 (inactive) in test [16] and -0.346 in test [17]. Besides, the composite z-score in [13] is 0.764 (inactive); in test [18], -0.0765; in test [19], 1.65 (inactive); with XIP peptide (Xip251-270) it was 0.649.

With `Cc1ccc(S[C@]2(C(=O)NCCN3CCOCC3)CC(=O)N(Cc3cc(C(F)(F)F)cc(C(F)(F)F)c3)[C@@H]2c2ccc(CO)cc2)cc1`, the z-score was 0.947 in test [1]; -0.0671 in test [2]; 1.15 in [3]; 0.603 in test [4]; 1.18 in test [5]; 0.784 (inactive) in [6]. Further, the z-score is -0.0854 in [7]; 0.685 in [8]; 3.33 (inactive) in test [9]; 1.08 in test [10]; -1.76 (inactive) in test [11]; 0.828 (inactive) in [12]. Also, the z-score was -2.54 (inactive) in [14], 1.01 (inactive) in test [15], 1.45 (inactive) in test [16] and 0.672 in [17]. In addition, the composite z-score in test [13] was -0.911 (inactive); in test [18], 0.0808; in test [19], -0.316 (inactive); in the test with XIP peptide (Xip251-270), 0.0326.

Consider `COC(=O)C(CC#Cc1ccc2c(c1)[C@]1(C(=O)N2)[C@H](C(N)=O)[C@H]2C(=O)O[C@H](c3ccccc3)[C@H](c3ccccc3)N2[C@@H]1c1ccc(O)cc1)C(=O)OC`, for which the z-score was 0.915 in test [1]; 0.72 in test [2]; 0.555 in [3]; -1.42 in [4]; -2.22 in test [5]; -0.2 (inactive) in [6]. The z-score was -1.17 in test [7]; 1.25 in test [8]; 1.16 (inactive) in test [9]; 0.259 in [10]; -1.26 (inactive) in test [11]; 1.52 (inactive) in [12]. Further, the z-score is 0.208 (inactive) in [14], 0.105 (inactive) in [15], 0.572 (inactive) in [16] and 1.27 in test [17]. The composite z-score is -0.0538 (inactive) in test [13], 0.0239 in test [18], 1.07 (inactive) in test [19] and -1.13 with XIP peptide (Xip251-270).

In the case of `CC(CO)N1C(=O)[C@@H]2C3C(=O)OCCC/C=C\[C@H]3OC23C=CCN(Cc2ccccc2)C(=O)[C@@H]13` (stereo not given in full), the z-score in test [1] was -0.154; in test [2], 0.547; in [3] it was 2.05; in test [4] it was -0.172; in test [5] it was 0.797; in [6], 1.86 (inactive). Also, the z-score in test [7] was -0.0742; in test [8], 0.322; in test [9] it was 0.754 (inactive); in test [10], 0.918; in test [11], -0.703 (inactive); in [12], 0.462 (inactive). Moreover, the z-score in test [14] is -0.985 (inactive); in [15] it was 1.6 (inactive); in [16], 1.97 (inactive); in test [17] it was 0.526. Further, the composite z-score in test [13] was -0.761 (inactive); in test [18], -0.0333; in test [19], -0.554 (inactive); in the test on XIP peptide (Xip251-270), -0.736.
